For 40 molecules, outcome and AC50 results are on record in PubChem BioAssay (EPA / NIEHS).

One may read the AC50 as the midpoint of the concentration-response curve, whichever way the signal moves.

Molecules are shown by their SMILES. Active and inactive are the calls of the source. Rule for the calls: active = hit-call score of the fitted dose curve at least 0.9, where 1 is the maximum; inactive = score below 0.9.

The target of this assay is Transcriptional activator Myb (Homo sapiens) (UniProt P10242). The assay is described as follows: ATG_Myb_CIS: Attagene CIS-FACTORIAL HepG2 Assay for human Myeloblastosis (Myb) Proto-Oncogene Transcription Factor (AID 2282986). To be noted: HepG2 Attagene CIS-FACTORIAL Myb reporter transcription; actives raise or lower the signal. As for the experimental part: ATG_CIS is a cell-based, multiplexed-readout assay that uses HepG2, a human liver cell line, with measurements taken at 24 hours after chemical dosing in a 24-well plate.ATG_Myb_CIS is one of 52 assay component(s) measured or calculated from the ATG_CIS assay. It is designed to make measurements of mRNA induction, a form of inducible reporter, as detected with fluorescence intensity signals by Reverse transcription polymerase chain reaction (RT-PCR) and Capillary electrophoresis technology.Data from the assay component ATG_Myb_CIS was analyzed into 1 assay endpoint. This assay endpoint, ATG_Myb_CIS, was analyzed with bidirectional fitting relative to DMSO as the negative control and baseline of activity. Using a type of inducible reporter, measures of mRNA for gain or loss-of-signal activity can be used to understand the reporter gene at the transcription factor-level as they relate to the gene MYB. Furthermore, this assay endpoint can be referred to as a primary readout, because this assay has produced multiple assay endpoints where this one serves a reporter gene function. To generalize the intended target to other relatable targets, this assay endpoint is annotated to the dna binding intended target family, where the subfamily is MYB proteins.
Sequence of Transcriptional activator Myb (Homo sapiens) (P10242 whole entry, looked up): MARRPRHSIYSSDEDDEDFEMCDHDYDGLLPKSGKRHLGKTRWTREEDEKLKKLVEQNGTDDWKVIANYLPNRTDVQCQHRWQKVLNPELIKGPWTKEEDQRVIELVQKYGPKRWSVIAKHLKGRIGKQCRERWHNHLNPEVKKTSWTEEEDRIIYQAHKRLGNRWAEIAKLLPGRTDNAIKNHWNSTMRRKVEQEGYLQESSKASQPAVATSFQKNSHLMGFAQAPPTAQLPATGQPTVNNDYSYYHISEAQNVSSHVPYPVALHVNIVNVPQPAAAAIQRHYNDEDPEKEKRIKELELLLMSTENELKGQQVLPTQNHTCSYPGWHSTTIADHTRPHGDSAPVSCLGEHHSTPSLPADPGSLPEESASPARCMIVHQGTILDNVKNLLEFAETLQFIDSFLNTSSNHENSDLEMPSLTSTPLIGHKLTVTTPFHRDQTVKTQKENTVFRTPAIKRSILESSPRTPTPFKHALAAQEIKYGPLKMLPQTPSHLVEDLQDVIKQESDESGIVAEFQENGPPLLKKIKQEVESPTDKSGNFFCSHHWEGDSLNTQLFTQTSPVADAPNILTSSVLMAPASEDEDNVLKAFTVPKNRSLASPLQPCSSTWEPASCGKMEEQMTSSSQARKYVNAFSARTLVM
Human liver HepG2 cells are transiently transfected with multiple reporter transcription units (MRTUs) in 6-well plates using FuGene 6 reagent (Roche; 3 ml FuGene/1 mg DNA). The MRTU constructs are regulated by a cis-regulating element (promoter). […] A major difference between the CIS and TRANS system is that in CIS activities of endogenous TFs are measured, whereas the TRANS assay evaluates changes in activities of exogenous, chimeric NR-Gal4 proteins. […] At the end of 24 hour incubation, total RNA was isolated using TriZol reagent (Invitrogen). The isolated RNA is then reverse-transcribed using oligo(dT) primer and Mo-MLV reverse transcriptase (Invitrogen) with DNAse I (Ambion) treatment for 30 min. The one-tenth of the produced cDNA was amplified by PCR using Taq DNA polymerase (Invitrogen) and two reporter sequence-specific primers. The PCR products were fluorescently labeled by primer extension with 6-arboxyfluorescein (6-FAM) 5'-labeled reporter sequence-specific primer (2 min at 95 C, 20 s at 68 C and 10 min at 72 C) and these products were digested with 5U of HpaI (New England Biolabs) for 2h at 37 C. The fragments were purified using Qiaquick PCR columns (Qiagen), analyzed on an ABI 3130xL genetic analyzer (Applied Biosystems) with peak positions identified by using a set of X-rhodamine (ROX)-labeled MapMarker1000 molecular weight standards (BioVentures). The raw capillary electrophoresis data was processed using Attagraph software (Attagene).
Regarding `Cc1occc(=O)c1OC(=O)C(C)C`, the outcome was inactive.
Take `CC(C)OCCO`: the molecule was classed as inactive.
Still for that read-out and setting: with `CC/C=C\CCOC(=O)CC` the entry was “inactive”; with `Brc1ccc(Br)c(Br)c1`, “inactive”.
`C[C@H]1O[C@@H](O[C@H]2[C@@H](O)C[C@H](O[C@H]3[C@@H](O)C[C@H](O[C@H]4CC[C@@]5(C)[C@H](CC[C@@H]6[C@@H]5C[C@@H](O)[C@]5(C)[C@@H](C7=CC(=O)OC7)CC[C@]65O)C4)O[C@@H]3C)O[C@@H]2C)C[C@H](O)[C@@H]1O`: the AC50 is 428 nM (active).
As to `CCC(=O)O[C@@H]1C[C@H]2CC[C@]1(C)C2(C)C`, the outcome was inactive.
With `CCOC(=O)CC(C)O` (stereo not given), the molecule was classed as inactive.
The same measure, in the same setting: with `C[Si]1(C)O[Si](C)(C)O[Si](C)(C)O1` the entry was “inactive”; with `Nc1ccc2cc(S(=O)(=O)O)cc(O)c2c1N=Nc1ccccc1C(F)(F)F`, “inactive”.
With `C1=CC2C3C=CC(C3)C2C1` (stereo not given), the molecule was classed as inactive.
Same read-out and setting: for `CCC(=O)OCCOc1ccccc1` the value was “inactive”; for `CCOc1ccc(N=Nc2ccc(C=Cc3ccc(N=Nc4ccc(OCC)cc4)cc3S(=O)(=O)O)c(S(=O)(=O)O)c2)cc1`, “inactive”.
Same read-out and setting: with `C=C(CC(=O)O)C(=O)O` the entry was “inactive”.
As for `C1CCCCC1`, the molecule was called inactive.
`C[C@@H]1CCN(C(=O)[C@H](CCCN=C(N)N)NS(=O)(=O)c2cccc3c2NC[C@H](C)C3)[C@@H](C(=O)O)C1`: the result was inactive.
With `Cc1ccc(-c2ccccc2)cc1`, the molecule was called inactive.
On the same count and under the same terms, for `O=C(CS)OCCOC(=O)CS` the value was “inactive”; for `C=CC(=O)OCCC#N`, “inactive”; for `Cc1[nH]c(=O)c(C#N)cc1-c1ccncc1`, “inactive”.
As to `COC(=O)Nc1ccc(Cl)c(Cl)c1`, the call was inactive.
The same measure, in the same setting: with `COc1ccccc1[N+](=O)[O-]` the entry was “inactive”; with `CC(=O)O[C@@H]1C[C@@H]2CC[C@@]1(C)C2(C)C`, “inactive”; with `OCc1ccc(Cl)cc1Cl`, “inactive”.
The same measure, in the same setting: for `C=COCCOCCOC=C` the value was “inactive”.
In the case of `Nc1c(S(=O)(=O)O)cc(Br)c2c1C(=O)c1ccccc1C2=O`, the molecule was called inactive.
Take `O=CN1CCOCC1`: the molecule was called inactive.
With `COc1cc([C@@H]2c3cc4c(cc3[C@@H](O[C@@H]3O[C@@H]5CO[C@@H](C)O[C@H]5[C@H](O)[C@H]3O)[C@H]3COC(=O)[C@H]23)OCO4)cc(OC)c1O`, the call was inactive.
Regarding `CCCCCCC(=O)c1ccccc1`, the molecule was called inactive.
Same read-out and setting: for `Nc1ccn([C@H]2CS[C@@H](CO)O2)c(=O)n1` the value was “inactive”; for `OCCOCCN1CCN(C2=Nc3ccccc3Sc3ccccc32)CC1`, “inactive”; for `CCN(CCN)c1cccc(C)c1`, “inactive”.
On to `Nc1ccc(Cl)c([N+](=O)[O-])c1`, for which the outcome was inactive.
For `COc1ccc(N)c([N+](=O)[O-])c1`, the molecule was called inactive.
Same read-out and setting: for `OCCc1ccccc1` the value was “inactive”; for `CCOC(=O)C1OC1c1ccccc1` (stereo not given), “inactive”.
Take `O=CCc1ccccc1`: the outcome was inactive.
Still for that read-out and setting: with `CS(C)=O` the entry was “inactive”.
Same read-out and setting: for `C=C(C)C(=O)OCCOCCOCCOC(=O)C(=C)C` the value was “inactive”; for `O=C(Nc1ccc([N+](=O)[O-])cc1)Nc1ccc([N+](=O)[O-])cc1` (tested in a mixture with another compound), “inactive”.
The same measure, in the same setting: with `CC(=O)CC(=O)Nc1ccccc1` the entry was “inactive”.
